Shown are actives, neighbours in structure and some others; about 11% of the full set was active somewhere.
WT yeast gro inh = growth inhibition of WT yeast, mitochondrial fusion screen; mitochondrial fusion phenotypic screen, WT strain; inhibition, % at 10 µM; actives 2.1% (n = 190,000); in the data active = inhibition above about 58%; tested in S. cerevisiae
Lmaj promast = inhibitors of Leishmania major promastigote growth; Leishmania major promastigotes, resazurin fluorescence viability; inhibition, % at 10 µM; actives 9% (n = 200,000); in the data active = inhibition above about 50%;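 note: promastigotes grown with compound for 44 hours at 28 °C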
Autophagy HCS = autophagy modulation, high-content screen; calls only at 10 µM (by protocol); actives 0.98% (n = 190,000); AID 463193; MEF GFP-LC3 puncta imaging; test concentration mostly 10 µM;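 active = percentage of spot-positive cells more than 3 SD above its plate mean, without a fluorescence outlier flag or 80% toxicity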;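 note: spot-positive cell cutoff set from DMSO-treated cells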
Ins promoter up = MIN6 insulin promoter up-regulation; MIN6 insulin promoter-GFP reporter, high-content imaging; stronger effect = higher value; z-score at 5 µM; actives 0.3% (n = 190,000); AID 1625;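 active = z-score above 3 at 5 µM with at least 500 cells counted in the well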
INS promoter inh = TRM-6 insulin promoter activity inhibition; TRM-6 cells (human fetal islet line), insulin promoter-eGFP reporter, imaging; reporter expression induced with tamoxifen; inhibition, % at 2 µM; actives 0.9% (n = 130,000); AID 1273;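 active = inhibition above the mean plus 3 SD, with well images judged a real hit on visual review, cut at about 60% in these data, passing the limit was not always enough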
Starred values were filed as active, the others as inactive; i = inactive; · = not tested or not shown; + = active, no number.

SMILES	WT yeast gro inh	Lmaj promast	Autophagy HCS	Ins promoter up	INS promoter inh
O=C(CSc1cccs1)Nc1cccc2ccccc12	-4	64*	i	0.04	3
CSc1nc2ccc(NS(=O)(=O)c3ccc([N+](=O)[O-])cc3)cc2s1	·	·	·	0.46	·
Cc1[nH]n(C2=NCCS2)c(=O)c1N=Nc1ccccc1	6	80*	i	-0.83	12
CCn1c(CNC(=O)c2ccco2)nnc1SCC(=O)Nc1cc(C(F)(F)F)ccc1Cl	70*	-8	i	-0.08	-16
COc1ccccc1C(=O)N1CCN(CCc2ccccc2)CC1	-15	-9	i	-0.69	29
CCOc1ccc2[nH]c(=O)c(CN(CCN3CCCC3)C(=S)Nc3ccccc3OC)cc2c1	-8	0	i	0.39	-56
COC(=O)c1ccc(CSc2nc(-c3ccc(OC)cc3)nc3c2c(=O)n(C)c(=O)n3C)o1	·	-6	+	·	13
O=C(c1ccccc1Br)N1CCC(c2nc3ccccc3s2)CC1	11	3	i	·	29
Cn1c(/C(C#N)=C/C2CC=CCC2)nc2ccccc21 (stereo not given)	2	79*	i	-0.51	·
CCOC(=O)N1CCC(N2CCCC(CO)(Cc3ccccc3C)C2)CC1 (stereo not given)	27	88*	i	0.41	-81
Cc1ccc(C)c2[nH]c(=O)c(CN(Cc3nnnn3C3CCCCC3)CC3CCCO3)cc12 (stereo not given)	-1	100*	i	-1.3	·
CCN(CC)CCNC(=O)c1cc2c(-c3ccc(Cl)cc3)nn(C)c2s1	18	100*	+	0.44	·
CS(=O)(=O)N1CCN(c2ccccc2NC(=O)c2ccc(-c3ccc(Br)cc3)o2)CC1	17	53*	i	·	24
COc1ccc(NC(=S)N(CCCN2CCC(C)CC2)Cc2cccs2)cc1	-1	42	i	·	·
O=c1c2cccnc2[nH]c(=S)n1Cc1ccccc1	16	-6	i	-0.34	·
Cc1ccc2c(c1)S/C(=C/c1ccc[n+](C)c1)N2CCO	18	70*	i	·	-30
CCOC(=O)N1CCC(N2Cc3cccc(C(=O)NC(C)c4ccc5c(c4)OCCO5)c3C2=O)CC1 (stereo not given)	7	41	i	0.13	·
COc1ccc(-c2csc3ncn(CC(=O)N4CCOCC4)c(=O)c23)cc1	0	-4	i	0.25	15
COc1cc(C(C[N+](=O)[O-])c2c(C)[nH]c3ccccc23)ccc1O (stereo not given)	4	5	+	0.38	12
Cc1ccc2nc(Cl)nc(-c3ccccc3)c2c1	3	-1	i	-0.96	·
Cc1ccc(Nc2nc(NCCCN3CCOCC3)nc(N)c2[N+](=O)[O-])cc1	10	51*	+	-0.27	6
Cc1sc(NC(=O)C2CCCCC2C(=O)O)c(C(N)=O)c1-c1ccc(C(C)(C)C)cc1 (stereo not given)	-9	-7	i	·	38
C=CCNCCCOc1ccc(Cl)cc1Br	6	78*	i	-0.55	-33
Cc1ccc(-n2cccc2/C=C2\C(=N)N3N=C(C(C)C)SC3=NC2=O)cc1	81*	-13	i	-0.07	-8
COc1ccccc1N(C)S(=O)(=O)c1ccc(C(=O)OCC(=O)N(C(C)C)C(C)C)cc1	3	100*	i	-0.02	·
SMILES	WT yeast gro inh	Lmaj promast	Autophagy HCS	Ins promoter up	INS promoter inh
CCN1CCN(Cc2ccc(OCc3ccccc3)c(OC)c2)CC1	-2	65*	i	-0.44	43
CCCNc1nc(N2CCCC2)nc(N2CCCC2)n1	31	89*	i	·	83*
CCCCn1nnnc1SCC(=O)Nc1ccc(N(C)C)cc1	0	42	i	-0.13	-167
CC1CN(c2ccc(NC(=S)NNCCC#N)cc2)CC(C)O1 (stereo not given)	·	·	·	-0.25	·
CCCCC(=O)Nc1ccc(C(=O)Nc2ccc(S(=O)(=O)N3CCCC3)cc2)cc1	0	4	i	·	-29
CSc1cccc(NC(=S)N2CCC(N(C)C3CCCCC3)CC2)c1	-5	88*	i	0.1	31
CC1CCC2C(=O)N(c3ccc(Cc4ccncc4)cc3)C(=O)C2C1 (stereo not given)	1	9	i	-1.7	·
Cc1ccc(C(=O)CN(C(=O)c2ccc(Cl)cc2)N2C(=O)c3ccccc3C2=O)cc1	12	-16	i	-0.45	·
COc1cc(CN2CCC(CO)(CCOc3ccccc3)CC2)cc(OC)c1OC	-2	87*	i	·	·
COc1ccc(CCNC(=O)CSc2nnc(C(C)N(C)C)n2Cc2ccccc2)cc1OC (stereo not given)	-11	4	i	-0.92	·
Cc1cc(C)c2nc(-c3ccccn3)cc(C(=O)n3cccn3)c2c1	-2	-2	i	1.1	·
CN1c2ccccc2C(C)(C)[C@]12C=Cc1cc(O)ccc1O2	26	99*	i	1.6	-125
